The values below come from PubChem BioAssay AID1494156 (National Center for Advancing Translational Sciences (NCATS), 2020).

Molecules are shown by their SMILES. Inconclusive results are not listed. Values without a mark were called inactive. Calls of active or inactive are those of the source. Calls come from the whole dose curve.

The assay is described as follows: VSV-G qHTS counterscreen for inhibitors of MERS-S pseudo-typed particle cell entry. The note with it: VSV-G pseudotyped particle cell entry, luciferase counterscreen; series mostly up to 57.1 µM; activity, negative = inhibition: at the top concentration. (In general: Quantitative high-throughput screening tests each substance at several concentrations.)
Consider `C=CC1(C)CC(=O)C2(O)C(C)(O1)C(OC(C)=O)C(OC(=O)CCN(C)C)C1C(C)(C)CCC(O)C12C` (configuration not stated), for which the “activity, negative = inhibition” value is 0%.
On to `CC(=O)N1CCN(c2ccc(OC[C@H]3CO[C@](Cn4ccnc4)(c4ccc(Cl)cc4Cl)O3)cc2)CC1`, for which the Potency was 7640 nM (active).
In the case of `Cc1oncc1C(=O)Nc1ccc(C(F)(F)F)cc1`, the “activity, negative = inhibition” value was 0%.
Take `COc1cccc2c1C(=O)c1c(O)c3c(c(O)c1C2=O)C[C@@](O)(C(=O)CO)CC3OC1CC(N2CCOC(OC)C2)C(O)C(C)O1` (some centres not stated): the Potency is 152 nM (active).
Still for that read-out and setting: as for `Nc1ccn([C@@H]2O[C@H](CO)[C@@H](O)C2(F)F)c(=O)n1`, the figure is 136 nM (active).
On the same count and under the same terms, the same measure for `CCCCc1oc2ccccc2c1C(=O)c1cc(I)c(OCCN(CC)CC)c(I)c1`: 24100 nM (active); for `COc1cccc2c1C(=O)c1c(O)c3c(c(O)c1C2=O)C[C@@](O)(C(C)=O)C[C@@H]3O[C@H]1C[C@H](N)[C@H](O)[C@H](C)O1`: 1920 nM (active).
Still for that read-out and setting: the same measure for `C[n+]1c2cc(N)ccc2cc2ccc(N)cc21` (tested in a mixture with another compound): 1710 nM (active).
On to `Nc1nc(Cl)nc2c1ncn2C1CC(O)C(CO)O1` (configuration not stated), for which the Potency is 9610 nM (active).
For `CC(=O)[C@]1(O)Cc2c(O)c3c(c(O)c2[C@@H](O[C@H]2C[C@H](N)[C@H](O)[C@H](C)O2)C1)C(=O)c1ccccc1C3=O`, the Potency is 2150 nM (active).
Same read-out and setting: as for `CC(C)C[C@H](NC(=O)[C@H](CCc1ccccc1)NC(=O)CN1CCOCC1)C(=O)N[C@@H](Cc1ccccc1)C(=O)N[C@@H](CC(C)C)C(=O)[C@@]1(C)CO1`, the figure is 192 nM (active); as for `CC(C)OC(=O)OCOP(=O)(CO[C@H](C)Cn1cnc2c(N)ncnc21)OCOC(=O)OC(C)C`, 19.2 nM (active); as for `CC[C@@]1(O)C(=O)OCc2c1cc1n(c2=O)Cc2cc3c(CN(C)C)c(O)ccc3nc2-1`, 85.7 nM (active).
On the same count and under the same terms, as for `COc1ccc2cc1Oc1ccc(cc1)C[C@H]1c3c(cc4c(c3Oc3cc5c(cc3OC)CCN(C)[C@@H]5C2)OCO4)CCN1C`, the figure is 21500 nM (active).
Consider `NCCNc1ccc(NCCN)c2c1C(=O)c1ccncc1C2=O`, for which the Potency is 21500 nM (active).
Still for that read-out and setting: as for `CO[C@@]12[C@H](COC(N)=O)C3=C(C(=O)C(C)=C(N)C3=O)N1C[C@@H]1N[C@@H]12`, the figure is 857 nM (active); as for `CC(C)(C)c1ccc(C(=O)CCCN2CCC(OC(c3ccccc3)c3ccccc3)CC2)cc1`, 8570 nM (active); as for `CCCCCCCCCCCCCC[n+]1ccc(C)cc1`, 1710 nM (active).
Still for that read-out and setting: the same measure for `Cc1nn(C)c2c1C(c1ccccc1F)=NCC(=O)N2C`: 6070 nM (active).
On the same count and under the same terms, as for `CN1CCCCC1CCN1c2ccccc2Sc2ccc(S(C)=O)cc21` (configuration not stated), the figure is 27100 nM (active).
On to `C[C@@H]1CCO[C@H]2Cn3cc(C(=O)NCc4ccc(F)cc4F)c(=O)c(O)c3C(=O)N12`, for which the Potency is 1.5 nM (active).
The same measure, in the same setting: as for `CC(C)(C)C(=O)OCOP(=O)(COCCn1cnc2c(N)ncnc21)OCOC(=O)C(C)(C)C`, the figure is 42.9 nM (active); as for `COc1cc2nccc(Oc3ccc(NC(=O)NC4CC4)c(Cl)c3)c2cc1C(N)=O`, 17100 nM (active).
Still for that read-out and setting: the same measure for `C=C1c2c(Cl)ccc(O)c2C(O)=C2C(=O)[C@@]3(O)C(O)=C(C(N)=O)C(=O)[C@@H](N(C)C)[C@@H]3[C@@H](O)[C@H]12`: 19200 nM (active).
In the case of `COc1ccc(Cc2nccc3cc(OC)c(OC)cc23)cc1OC`, the Potency is 3040 nM (active).
On the same count and under the same terms, the same measure for `CCN(CC)Cc1cc(Nc2ccnc3cc(Cl)ccc23)ccc1O`: 24100 nM (active).
For `O=c1ccc2ccccc2o1`, the “activity, negative = inhibition” value was 0%.
